Columns and labels:
Assay in all cases: log2 ratio of Biotin-Ahx-Ub-VS probe labelling (fragment/DMSO); higher = less target engagement (more negative = stronger competition), active = hit call of the paper (q ≤ 0.05, log2 ratio ≤ -1)
Details in all cases: compound concentration: 200 uM; treatment time: 3 h
USP42 = target: T1, USP42 (UniProt Q9H9J4)
T1 sequence (whole entry): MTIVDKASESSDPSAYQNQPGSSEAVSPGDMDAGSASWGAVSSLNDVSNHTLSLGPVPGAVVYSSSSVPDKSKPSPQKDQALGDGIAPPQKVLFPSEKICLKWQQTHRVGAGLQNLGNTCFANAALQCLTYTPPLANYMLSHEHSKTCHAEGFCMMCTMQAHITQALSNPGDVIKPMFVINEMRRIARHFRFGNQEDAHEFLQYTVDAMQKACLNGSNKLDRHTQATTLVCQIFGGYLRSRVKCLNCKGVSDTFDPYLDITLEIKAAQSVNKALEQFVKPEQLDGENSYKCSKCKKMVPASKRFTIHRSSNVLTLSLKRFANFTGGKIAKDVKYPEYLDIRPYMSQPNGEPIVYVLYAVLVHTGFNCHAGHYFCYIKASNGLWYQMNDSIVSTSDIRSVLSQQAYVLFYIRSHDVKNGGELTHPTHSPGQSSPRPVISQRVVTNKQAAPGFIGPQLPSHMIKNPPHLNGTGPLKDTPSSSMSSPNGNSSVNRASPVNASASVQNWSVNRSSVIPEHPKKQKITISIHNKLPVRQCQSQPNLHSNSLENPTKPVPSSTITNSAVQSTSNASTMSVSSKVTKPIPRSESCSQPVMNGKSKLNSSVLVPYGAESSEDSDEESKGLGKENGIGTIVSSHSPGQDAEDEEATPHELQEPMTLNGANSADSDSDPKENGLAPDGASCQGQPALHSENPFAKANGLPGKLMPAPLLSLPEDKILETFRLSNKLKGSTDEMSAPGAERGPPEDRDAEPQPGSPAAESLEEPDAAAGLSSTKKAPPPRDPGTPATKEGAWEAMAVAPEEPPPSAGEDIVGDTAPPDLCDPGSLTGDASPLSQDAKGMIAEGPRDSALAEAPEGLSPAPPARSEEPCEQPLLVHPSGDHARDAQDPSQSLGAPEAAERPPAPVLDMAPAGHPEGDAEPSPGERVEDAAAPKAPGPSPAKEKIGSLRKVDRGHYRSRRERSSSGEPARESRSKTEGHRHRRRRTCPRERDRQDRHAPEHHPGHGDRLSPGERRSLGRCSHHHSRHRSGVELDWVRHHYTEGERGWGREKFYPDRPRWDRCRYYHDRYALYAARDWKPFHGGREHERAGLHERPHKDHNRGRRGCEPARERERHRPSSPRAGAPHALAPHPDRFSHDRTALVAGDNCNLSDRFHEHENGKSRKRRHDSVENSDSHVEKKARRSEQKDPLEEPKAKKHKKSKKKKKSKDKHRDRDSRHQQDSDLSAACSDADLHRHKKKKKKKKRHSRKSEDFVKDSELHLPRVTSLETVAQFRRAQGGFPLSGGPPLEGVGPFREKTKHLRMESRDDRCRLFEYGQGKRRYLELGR
In short: (§1)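 Labelling with Biotin-Ahx-Ub-VS (0.5 µM final, 1 h) followed a 3 h triplicate treatment of HEK293T lysate (495 µg per sample, Tris/CHAPS/IGEPAL buffer with protease inhibitors) with fragment at 200 µM or vehicle. Labelled DUBs were NeutrAvidin-enriched, digested with LysC and trypsin, and run by diaPASEF LC-MS/MS. The values, average log2 fragment/vehicle ratios by unpaired t-test, come from global-median-normalised Spectronaut label-free quantities. Proteins with ≥2 unique peptides were used.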

USP46 = USP46 (UniProt P62068)
In short: as §1

USP47 = target: T2, USP47 (UniProt Q96K76)
T2 sequence (whole entry): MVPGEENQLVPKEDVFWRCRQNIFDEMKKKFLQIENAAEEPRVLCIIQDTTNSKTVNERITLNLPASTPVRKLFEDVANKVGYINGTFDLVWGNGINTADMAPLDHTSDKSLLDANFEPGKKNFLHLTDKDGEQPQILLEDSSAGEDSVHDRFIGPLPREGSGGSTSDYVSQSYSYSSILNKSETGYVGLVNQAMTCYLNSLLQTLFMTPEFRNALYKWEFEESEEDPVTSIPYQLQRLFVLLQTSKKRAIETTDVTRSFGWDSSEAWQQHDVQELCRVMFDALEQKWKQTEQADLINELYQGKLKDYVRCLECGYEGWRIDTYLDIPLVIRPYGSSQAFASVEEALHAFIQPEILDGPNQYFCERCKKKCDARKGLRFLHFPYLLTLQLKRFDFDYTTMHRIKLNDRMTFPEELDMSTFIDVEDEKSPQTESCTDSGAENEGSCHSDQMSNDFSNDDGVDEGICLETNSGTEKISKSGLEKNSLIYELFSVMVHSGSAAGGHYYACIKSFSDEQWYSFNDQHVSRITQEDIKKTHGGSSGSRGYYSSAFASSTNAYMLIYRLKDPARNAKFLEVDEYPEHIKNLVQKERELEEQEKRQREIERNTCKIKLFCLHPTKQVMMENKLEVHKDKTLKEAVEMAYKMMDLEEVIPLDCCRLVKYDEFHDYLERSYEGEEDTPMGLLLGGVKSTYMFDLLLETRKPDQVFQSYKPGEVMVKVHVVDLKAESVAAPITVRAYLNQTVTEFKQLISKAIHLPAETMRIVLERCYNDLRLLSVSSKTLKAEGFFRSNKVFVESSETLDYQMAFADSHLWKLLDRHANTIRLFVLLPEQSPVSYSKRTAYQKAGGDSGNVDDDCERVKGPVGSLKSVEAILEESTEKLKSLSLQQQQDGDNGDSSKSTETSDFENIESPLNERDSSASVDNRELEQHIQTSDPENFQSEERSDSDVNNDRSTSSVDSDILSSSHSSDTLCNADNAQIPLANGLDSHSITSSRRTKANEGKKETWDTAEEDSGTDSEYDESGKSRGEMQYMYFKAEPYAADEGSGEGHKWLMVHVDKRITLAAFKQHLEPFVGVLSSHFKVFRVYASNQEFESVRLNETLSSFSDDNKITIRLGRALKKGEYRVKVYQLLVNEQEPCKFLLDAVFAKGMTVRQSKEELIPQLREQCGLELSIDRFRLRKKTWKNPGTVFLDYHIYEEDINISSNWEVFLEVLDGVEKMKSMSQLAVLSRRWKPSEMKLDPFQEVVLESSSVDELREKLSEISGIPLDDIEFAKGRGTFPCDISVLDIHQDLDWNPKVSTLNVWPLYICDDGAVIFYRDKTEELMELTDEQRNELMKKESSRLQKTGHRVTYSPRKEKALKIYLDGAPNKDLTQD
In short: as §1

USP48 = target: T3, USP48 (UniProt Q86UV5)
T3 sequence (whole entry): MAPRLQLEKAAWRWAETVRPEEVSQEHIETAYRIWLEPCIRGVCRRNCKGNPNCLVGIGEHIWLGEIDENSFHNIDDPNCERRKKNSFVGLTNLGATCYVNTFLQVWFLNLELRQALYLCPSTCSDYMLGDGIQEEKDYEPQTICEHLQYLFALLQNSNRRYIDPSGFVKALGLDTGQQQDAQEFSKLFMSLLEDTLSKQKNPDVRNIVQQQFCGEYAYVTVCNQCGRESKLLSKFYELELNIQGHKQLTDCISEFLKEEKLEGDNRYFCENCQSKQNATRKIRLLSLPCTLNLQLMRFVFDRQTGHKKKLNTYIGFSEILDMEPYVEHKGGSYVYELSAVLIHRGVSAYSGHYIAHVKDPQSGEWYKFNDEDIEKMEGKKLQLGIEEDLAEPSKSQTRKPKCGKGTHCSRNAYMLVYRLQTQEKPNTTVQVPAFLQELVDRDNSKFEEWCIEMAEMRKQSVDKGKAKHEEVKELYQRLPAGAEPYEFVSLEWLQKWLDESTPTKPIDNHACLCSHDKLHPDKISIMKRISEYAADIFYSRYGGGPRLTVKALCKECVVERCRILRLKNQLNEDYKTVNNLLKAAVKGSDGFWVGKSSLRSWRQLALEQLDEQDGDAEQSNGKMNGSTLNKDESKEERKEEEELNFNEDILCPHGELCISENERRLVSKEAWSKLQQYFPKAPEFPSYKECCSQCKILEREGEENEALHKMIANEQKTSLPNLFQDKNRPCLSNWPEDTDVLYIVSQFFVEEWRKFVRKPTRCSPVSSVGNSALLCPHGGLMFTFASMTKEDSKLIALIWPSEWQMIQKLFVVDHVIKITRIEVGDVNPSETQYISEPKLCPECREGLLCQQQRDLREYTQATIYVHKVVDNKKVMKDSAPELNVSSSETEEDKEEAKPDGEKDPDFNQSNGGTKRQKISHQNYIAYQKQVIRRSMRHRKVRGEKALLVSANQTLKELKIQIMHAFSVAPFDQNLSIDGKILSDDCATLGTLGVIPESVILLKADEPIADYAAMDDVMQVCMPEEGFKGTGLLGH
In short: as §1

USP5 = target: T4, USP5 (UniProt P45974)
T4 sequence (whole entry): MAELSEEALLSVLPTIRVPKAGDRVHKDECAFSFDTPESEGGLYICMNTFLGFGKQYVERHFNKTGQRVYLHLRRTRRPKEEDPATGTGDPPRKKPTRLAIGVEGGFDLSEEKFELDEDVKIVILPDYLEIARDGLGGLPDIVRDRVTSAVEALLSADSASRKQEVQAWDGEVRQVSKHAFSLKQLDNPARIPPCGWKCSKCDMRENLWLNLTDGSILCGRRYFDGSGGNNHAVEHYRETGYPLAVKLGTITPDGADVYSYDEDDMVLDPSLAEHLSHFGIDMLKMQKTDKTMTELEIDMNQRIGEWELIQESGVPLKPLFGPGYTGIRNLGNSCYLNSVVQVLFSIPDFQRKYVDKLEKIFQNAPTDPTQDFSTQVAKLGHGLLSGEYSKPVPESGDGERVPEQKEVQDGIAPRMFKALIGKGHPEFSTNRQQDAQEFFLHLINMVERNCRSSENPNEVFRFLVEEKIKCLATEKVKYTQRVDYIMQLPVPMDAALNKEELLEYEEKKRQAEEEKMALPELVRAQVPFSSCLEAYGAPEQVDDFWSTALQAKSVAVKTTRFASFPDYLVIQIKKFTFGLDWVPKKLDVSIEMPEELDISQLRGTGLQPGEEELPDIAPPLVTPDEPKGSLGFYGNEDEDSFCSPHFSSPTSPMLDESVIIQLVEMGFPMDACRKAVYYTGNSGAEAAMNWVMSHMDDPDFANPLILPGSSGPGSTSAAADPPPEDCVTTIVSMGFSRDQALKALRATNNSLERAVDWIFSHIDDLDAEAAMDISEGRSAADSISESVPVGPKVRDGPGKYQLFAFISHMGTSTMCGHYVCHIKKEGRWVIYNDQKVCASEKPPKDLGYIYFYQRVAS
In short: as §1

USP54 = USP54 (UniProt Q70EL1)
In short: as §1

USP7 = USP7 (UniProt Q93009)
In short: as §1

USP8 = target: T5, USP8 (UniProt P40818)
T5 sequence (whole entry): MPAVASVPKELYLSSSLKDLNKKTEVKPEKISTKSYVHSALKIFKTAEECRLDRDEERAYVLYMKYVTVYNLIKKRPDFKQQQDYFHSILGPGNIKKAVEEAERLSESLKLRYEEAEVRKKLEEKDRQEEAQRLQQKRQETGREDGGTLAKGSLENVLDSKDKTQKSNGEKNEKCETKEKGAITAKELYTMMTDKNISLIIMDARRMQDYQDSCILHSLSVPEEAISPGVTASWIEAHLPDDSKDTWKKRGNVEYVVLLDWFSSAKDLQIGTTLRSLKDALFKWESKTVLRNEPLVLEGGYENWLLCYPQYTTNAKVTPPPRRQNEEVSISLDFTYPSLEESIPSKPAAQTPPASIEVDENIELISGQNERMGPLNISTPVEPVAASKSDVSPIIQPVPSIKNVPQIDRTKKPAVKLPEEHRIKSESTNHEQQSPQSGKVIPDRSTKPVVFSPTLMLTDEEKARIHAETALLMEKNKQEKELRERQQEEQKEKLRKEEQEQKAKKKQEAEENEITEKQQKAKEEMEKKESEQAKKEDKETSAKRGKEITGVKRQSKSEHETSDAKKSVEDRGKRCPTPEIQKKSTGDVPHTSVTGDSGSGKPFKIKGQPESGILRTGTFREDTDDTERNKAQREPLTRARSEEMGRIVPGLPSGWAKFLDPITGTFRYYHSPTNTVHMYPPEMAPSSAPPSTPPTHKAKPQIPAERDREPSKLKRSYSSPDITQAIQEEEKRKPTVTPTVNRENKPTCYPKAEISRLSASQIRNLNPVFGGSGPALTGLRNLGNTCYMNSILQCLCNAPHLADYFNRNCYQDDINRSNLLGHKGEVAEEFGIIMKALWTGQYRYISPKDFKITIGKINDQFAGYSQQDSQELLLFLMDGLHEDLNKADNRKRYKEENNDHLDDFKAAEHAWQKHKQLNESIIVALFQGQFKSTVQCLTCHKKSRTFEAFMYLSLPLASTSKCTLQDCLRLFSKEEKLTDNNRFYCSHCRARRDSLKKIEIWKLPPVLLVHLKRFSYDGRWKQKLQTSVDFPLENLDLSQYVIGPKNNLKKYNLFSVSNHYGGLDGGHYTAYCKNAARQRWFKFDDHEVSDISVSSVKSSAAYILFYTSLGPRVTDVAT
In short: as §1

USP9X = USP9X (UniProt Q93008)
In short: as §1

UniProt O00487 = target: UniProt O00487
In short: as §1

Measured: log2 ratio of Biotin-Ahx-Ub-VS probe labelling

UniProt O00487, sequence (O00487 whole entry): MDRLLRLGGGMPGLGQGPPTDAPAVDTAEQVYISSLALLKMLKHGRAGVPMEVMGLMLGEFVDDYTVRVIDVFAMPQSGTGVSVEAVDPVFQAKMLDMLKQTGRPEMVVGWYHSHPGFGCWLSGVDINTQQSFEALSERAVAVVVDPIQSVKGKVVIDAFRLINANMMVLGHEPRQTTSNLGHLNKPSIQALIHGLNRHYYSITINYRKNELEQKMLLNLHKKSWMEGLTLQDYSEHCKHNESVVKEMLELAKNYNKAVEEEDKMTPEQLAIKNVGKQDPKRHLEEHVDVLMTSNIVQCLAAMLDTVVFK
USP7, sequence (Q93009 whole entry, looked up): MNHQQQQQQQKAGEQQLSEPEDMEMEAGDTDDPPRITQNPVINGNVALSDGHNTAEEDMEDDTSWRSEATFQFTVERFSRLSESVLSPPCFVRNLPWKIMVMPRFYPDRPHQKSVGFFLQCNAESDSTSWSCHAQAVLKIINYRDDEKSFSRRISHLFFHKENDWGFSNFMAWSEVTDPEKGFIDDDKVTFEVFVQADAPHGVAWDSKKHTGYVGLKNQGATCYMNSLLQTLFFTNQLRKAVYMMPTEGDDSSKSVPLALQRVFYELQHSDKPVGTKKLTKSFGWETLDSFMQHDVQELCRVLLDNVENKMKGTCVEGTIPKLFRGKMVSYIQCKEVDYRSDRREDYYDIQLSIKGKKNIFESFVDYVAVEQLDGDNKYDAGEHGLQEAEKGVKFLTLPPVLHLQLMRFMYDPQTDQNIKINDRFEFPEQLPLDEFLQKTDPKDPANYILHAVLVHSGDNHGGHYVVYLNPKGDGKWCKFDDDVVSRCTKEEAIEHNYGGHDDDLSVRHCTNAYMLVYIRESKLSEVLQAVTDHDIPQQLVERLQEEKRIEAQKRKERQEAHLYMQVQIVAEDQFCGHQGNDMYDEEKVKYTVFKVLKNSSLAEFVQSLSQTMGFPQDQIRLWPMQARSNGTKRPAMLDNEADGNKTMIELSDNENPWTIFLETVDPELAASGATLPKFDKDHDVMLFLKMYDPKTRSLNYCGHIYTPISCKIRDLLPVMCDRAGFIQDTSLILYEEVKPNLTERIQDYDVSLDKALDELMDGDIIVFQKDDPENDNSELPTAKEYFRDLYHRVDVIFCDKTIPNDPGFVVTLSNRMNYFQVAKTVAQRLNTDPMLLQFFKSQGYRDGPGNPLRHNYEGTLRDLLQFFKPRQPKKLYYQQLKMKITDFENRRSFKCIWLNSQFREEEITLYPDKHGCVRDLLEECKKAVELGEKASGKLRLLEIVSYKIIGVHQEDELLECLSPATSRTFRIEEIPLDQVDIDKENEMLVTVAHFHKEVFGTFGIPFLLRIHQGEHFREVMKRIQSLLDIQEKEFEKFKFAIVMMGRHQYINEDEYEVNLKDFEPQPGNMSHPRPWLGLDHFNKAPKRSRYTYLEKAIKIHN
USP46, sequence (P62068 whole entry): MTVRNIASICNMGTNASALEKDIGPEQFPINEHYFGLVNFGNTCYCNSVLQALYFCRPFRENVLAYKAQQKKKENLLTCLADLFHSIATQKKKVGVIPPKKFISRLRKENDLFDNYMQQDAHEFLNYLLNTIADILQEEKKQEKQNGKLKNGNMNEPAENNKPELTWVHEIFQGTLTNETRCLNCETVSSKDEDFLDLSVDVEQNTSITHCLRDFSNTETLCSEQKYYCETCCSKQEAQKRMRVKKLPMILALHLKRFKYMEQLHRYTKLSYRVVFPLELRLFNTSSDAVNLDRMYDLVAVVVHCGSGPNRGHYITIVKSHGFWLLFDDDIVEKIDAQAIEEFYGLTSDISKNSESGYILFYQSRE
USP9X, sequence (Q93008 whole entry): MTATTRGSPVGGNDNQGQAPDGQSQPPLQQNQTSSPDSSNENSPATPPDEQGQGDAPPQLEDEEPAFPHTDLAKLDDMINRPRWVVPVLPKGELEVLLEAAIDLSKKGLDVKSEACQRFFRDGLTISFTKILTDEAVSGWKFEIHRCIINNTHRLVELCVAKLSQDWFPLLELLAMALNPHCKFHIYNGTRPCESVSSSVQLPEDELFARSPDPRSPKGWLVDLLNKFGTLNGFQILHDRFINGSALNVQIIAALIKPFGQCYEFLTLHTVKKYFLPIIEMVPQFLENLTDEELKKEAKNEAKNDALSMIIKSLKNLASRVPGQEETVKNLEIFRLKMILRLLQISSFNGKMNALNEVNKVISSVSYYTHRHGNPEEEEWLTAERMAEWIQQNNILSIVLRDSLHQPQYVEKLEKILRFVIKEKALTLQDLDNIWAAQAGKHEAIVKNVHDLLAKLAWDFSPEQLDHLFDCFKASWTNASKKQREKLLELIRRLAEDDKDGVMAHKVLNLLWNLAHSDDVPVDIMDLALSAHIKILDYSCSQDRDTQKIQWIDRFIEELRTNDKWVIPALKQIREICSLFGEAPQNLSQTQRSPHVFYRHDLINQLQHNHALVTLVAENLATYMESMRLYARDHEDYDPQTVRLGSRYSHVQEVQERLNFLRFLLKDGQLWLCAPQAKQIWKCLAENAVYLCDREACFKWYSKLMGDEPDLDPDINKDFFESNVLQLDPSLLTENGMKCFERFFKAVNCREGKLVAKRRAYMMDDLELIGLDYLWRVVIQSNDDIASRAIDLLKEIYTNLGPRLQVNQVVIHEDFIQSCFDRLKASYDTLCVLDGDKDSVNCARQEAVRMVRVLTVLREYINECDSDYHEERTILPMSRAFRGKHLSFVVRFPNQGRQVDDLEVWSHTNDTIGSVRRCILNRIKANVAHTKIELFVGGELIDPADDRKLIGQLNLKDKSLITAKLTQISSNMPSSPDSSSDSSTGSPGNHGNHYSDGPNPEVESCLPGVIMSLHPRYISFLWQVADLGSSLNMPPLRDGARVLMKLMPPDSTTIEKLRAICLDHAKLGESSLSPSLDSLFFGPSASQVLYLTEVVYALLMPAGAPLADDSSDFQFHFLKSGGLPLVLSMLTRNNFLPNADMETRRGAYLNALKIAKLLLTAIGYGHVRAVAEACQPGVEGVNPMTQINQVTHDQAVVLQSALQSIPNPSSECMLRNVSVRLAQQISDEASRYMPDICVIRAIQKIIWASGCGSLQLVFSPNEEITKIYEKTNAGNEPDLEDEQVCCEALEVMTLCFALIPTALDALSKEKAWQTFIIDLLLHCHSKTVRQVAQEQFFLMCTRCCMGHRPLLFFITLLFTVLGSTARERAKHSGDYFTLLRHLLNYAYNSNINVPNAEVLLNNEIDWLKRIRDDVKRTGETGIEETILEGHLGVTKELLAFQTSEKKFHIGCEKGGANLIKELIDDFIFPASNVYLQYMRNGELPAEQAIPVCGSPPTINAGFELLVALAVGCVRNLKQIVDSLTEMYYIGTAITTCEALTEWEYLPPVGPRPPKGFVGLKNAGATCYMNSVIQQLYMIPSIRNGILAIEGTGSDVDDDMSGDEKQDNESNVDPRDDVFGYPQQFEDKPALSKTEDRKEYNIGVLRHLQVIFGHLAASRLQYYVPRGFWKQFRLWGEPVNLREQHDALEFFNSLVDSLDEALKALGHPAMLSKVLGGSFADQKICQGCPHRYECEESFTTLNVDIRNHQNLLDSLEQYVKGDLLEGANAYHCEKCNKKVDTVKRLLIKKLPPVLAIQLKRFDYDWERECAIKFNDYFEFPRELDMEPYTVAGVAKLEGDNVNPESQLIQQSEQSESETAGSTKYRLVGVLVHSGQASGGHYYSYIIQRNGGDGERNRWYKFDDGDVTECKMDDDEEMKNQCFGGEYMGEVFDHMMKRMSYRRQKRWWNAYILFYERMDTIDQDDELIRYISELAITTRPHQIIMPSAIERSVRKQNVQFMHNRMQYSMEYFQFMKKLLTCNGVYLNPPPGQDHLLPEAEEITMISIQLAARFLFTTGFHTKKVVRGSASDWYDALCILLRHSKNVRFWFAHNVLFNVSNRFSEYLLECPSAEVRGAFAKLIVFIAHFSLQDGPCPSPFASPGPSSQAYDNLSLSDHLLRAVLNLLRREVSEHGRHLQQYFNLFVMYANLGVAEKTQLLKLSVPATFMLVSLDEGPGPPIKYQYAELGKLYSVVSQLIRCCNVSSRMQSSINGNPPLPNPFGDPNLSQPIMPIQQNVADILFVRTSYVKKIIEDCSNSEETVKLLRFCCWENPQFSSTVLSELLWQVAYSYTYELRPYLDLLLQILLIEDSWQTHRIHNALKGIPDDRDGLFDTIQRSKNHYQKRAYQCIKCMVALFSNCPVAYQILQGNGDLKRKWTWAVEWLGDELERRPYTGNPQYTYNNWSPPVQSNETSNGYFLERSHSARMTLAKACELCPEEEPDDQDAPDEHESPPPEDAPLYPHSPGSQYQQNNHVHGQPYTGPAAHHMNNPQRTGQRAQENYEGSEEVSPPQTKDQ

O=C(CCl)NCc1noc(C2CC2)n1
inactive: USP42 -0.112 | USP46 -0.0864 | USP47 -0.0714 | USP48 -0.135 | USP5 -0.183 | USP54 1.02 | USP7 -0.262 | USP8 -0.421 | USP9X -0.268 | UniProt O00487 -0.16
